Among the data in the supplement of paper PMC13380429 are morphology score and SARS-CoV-2 infection rate values, retold here.

Experiment [1] relates to Vero E6 infected with SARS-CoV-2. As to the kind of experiment: morphology score (similarity to uninfected cells); higher = more like uninfected cells. As to conditions: 24 h.
The test system is the same in experiment [2]. In words: SARS-CoV-2 infection rate relative to infected DMSO; higher = more infection, active = 60 or less. As to conditions: 24 h.

Take `CCCCC/N=c1\ccn(Cc2ccccc2)c2ccccc12` (10 µM): the morphology score in experiment [1] is 0.0295. The SARS-CoV-2 infection rate in experiment [2] is 108% (inactive).

In experiment [1], `CC(C)NNC(=O)c1ccncc1` [iproniazid] (10 µM) returned a morphology score of 0.0745. The SARS-CoV-2 infection rate in experiment [2] is 108% (inactive).

Compound `COC(=O)C1=C(C)NC(C)=C(C(=O)NCCCN2CCC(c3ccccc3)(c3ccccc3)CC2)C1c1ccc([N+](=O)[O-])cc1` (centres undefined) (0.833333 µM) registered a morphology score in experiment [1] of 0.212. The SARS-CoV-2 infection rate in experiment [2] was 98.5% (inactive).

`C[n+]1ccccc1C=NO` [pralidoxime] (10 µM): in experiment [1], the morphology score is -0.226. For the same compound, in experiment [2], the SARS-CoV-2 infection rate was 116% (inactive).

For `CCCCNNC(=O)c1ccc(Br)cc1` (0.833333 µM), in experiment [1], the morphology score is -0.294. Further, the SARS-CoV-2 infection rate in experiment [2] was 116% (inactive).

Turning to `Cc1cccc(CN2CCN(C(c3ccccc3)c3ccc(Cl)cc3)CC2)c1` (centres undefined) [meclizine] (10 µM), the morphology score in experiment [1] came out at 0.0755. In addition, the SARS-CoV-2 infection rate in experiment [2] was 108% (inactive).

In experiment [1], `OCCn1cc(-c2ccc3c(c2)CC/C3=N\O)c(-c2ccncc2)n1` (10 µM) yielded a morphology score of 0.0962. Moreover, the SARS-CoV-2 infection rate in experiment [2] is 79.5% (inactive).

With `CCOCc1cc(OC)c(-c2ccc(C[C@H](NC(=O)c3c(F)cccc3F)C(=O)O)cc2)c(OC)c1` [firategrast] (10 µM), the morphology score in experiment [1] was -0.05. Moreover, the SARS-CoV-2 infection rate in experiment [2] is 105% (inactive).

`CC(C)=CCC[C@](C)(O)[C@H]1CC[C@]2(C)[C@@H]1[C@H](O)C[C@@H]1[C@@]3(C)CC[C@H](O)C(C)(C)[C@@H]3[C@@H](O)C[C@]12C` [hemomex-s] (10 µM): the morphology score in experiment [1] came to 0.173. Further, in experiment [2], the SARS-CoV-2 infection rate is 104% (inactive).

For the compound `CC(C)(C)NC[C@H](O)COc1nsnc1N1CCOCC1` [timolol] (10 µM), the morphology score in experiment [1] is -0.002. Further, the SARS-CoV-2 infection rate in experiment [2] was 98.5% (inactive).

Turning to `O=C(O)CCC(=O)C(=O)O` [2-oxoglutaric-acid] (10 µM), in experiment [1], the morphology score is -0.135. Also, the SARS-CoV-2 infection rate in experiment [2] was 110% (inactive).

On to `NC(=O)c1cn(Cc2c(F)cccc2F)nn1` [rufinamide] (10 µM), for which the morphology score in experiment [1] turned out to be 0.218. Moreover, the SARS-CoV-2 infection rate in experiment [2] is 102% (inactive).

`CC(C)Oc1ccc(-c2nn([C@@H](C)c3oc4ccc(F)cc4c(=O)c3-c3cccc(F)c3)c3ncnc(N)c23)cc1F` (10 µM): in experiment [1], the morphology score worked out at 0.0291. Further, the SARS-CoV-2 infection rate in experiment [2] is 106% (inactive).

`Cc1ccc2c(c1)C1(CCN(CCc3nc(-c4ccccc4)oc3C)CC1)OC(=O)N2` (0.833333 µM) showed a morphology score in experiment [1] of 0.0199. The SARS-CoV-2 infection rate in experiment [2] is 104% (inactive).

`CCCN(CCC)CCc1ccc(OC)c(OCCc2ccccc2)c1` (10 µM): the morphology score in experiment [1] is 0.353. In addition, the SARS-CoV-2 infection rate in experiment [2] is 86.5% (inactive).

In experiment [1], `CSc1ccccc1Nc1nc(N2CCNCC2)nc2c(NCC3CC3)ncnc12` (0.833333 µM) had a morphology score of 0.166. Also, the SARS-CoV-2 infection rate in experiment [2] is 101% (inactive).

`O=C1c2ccccc2-n2c1nc1ccccc1c2=O` [tryptanthrin] (10 µM) registered a morphology score in experiment [1] of 0.145. Besides, the SARS-CoV-2 infection rate in experiment [2] is 96% (inactive).

Regarding `CNS(=O)(=O)Nc1nccc(Cc2c(C)c3ccc(Oc4ncccn4)cc3oc2=O)c1F` (0.833333 µM), the morphology score in experiment [1] was -0.0748. Also, the SARS-CoV-2 infection rate in experiment [2] was 113% (inactive).

`COc1ccc(C(=O)c2ccccc2O)c(O)c1` [dioxybenzone] (0.833333 µM) showed a morphology score in experiment [1] of 0.165. Besides, the SARS-CoV-2 infection rate in experiment [2] was 88% (inactive).

Take `COc1ccc2[nH]c([S@@+]([O-])Cc3ncc(C)c(OC)c3C)nc2c1` [esomeprazole] (10 µM): the morphology score in experiment [1] is -0.181. Besides, the SARS-CoV-2 infection rate in experiment [2] is 110% (inactive).

For the compound `COc1ccc(NS(=O)(=O)c2ccc(/N=N/c3ccc(O)c(C(=O)O)c3)cc2)nn1` [salazodine] (10 µM), in experiment [1], the morphology score turned out to be 0.0596. For the same compound, the SARS-CoV-2 infection rate in experiment [2] is 113% (inactive).

`CC1=CC(=O)c2ccccc2C1=O` [menadione] (10 µM): the morphology score in experiment [1] was 0.144. Further, the SARS-CoV-2 infection rate in experiment [2] is 91% (inactive).

`COc1cccc(OC)c1OCCNC[C@H]1COc2ccccc2O1` (10 µM) displayed a morphology score in experiment [1] of 0.138. Also, the SARS-CoV-2 infection rate in experiment [2] was 108% (inactive).

Compound `COc1cc(OC)c2c(=O)[nH]c(-c3cc(C)c(OCCO)c(C)c3)nc2c1` [apabetalone] (0.833333 µM) gave a morphology score in experiment [1] of 0.0872. Further, the SARS-CoV-2 infection rate in experiment [2] was 106% (inactive).

Take `CC(C(=O)O)c1ccc2c(c1)Cc1ccccc1-2` (centres undefined) [cicloprofen] (10 µM): the morphology score in experiment [1] is -0.0564. Moreover, the SARS-CoV-2 infection rate in experiment [2] was 100% (inactive).

On to `S=C(S)N1CCCC1` [pyrrolidine-dithiocarbamate] (0.833333 µM), for which the morphology score in experiment [1] was found to be 0.106. The SARS-CoV-2 infection rate in experiment [2] is 98% (inactive).

`CC(C)(C)NCC(O)COc1cccc2[nH]c(=O)[nH]c12` (centres undefined) (10 µM) yielded a morphology score in experiment [1] of 0.0723. In experiment [2], the SARS-CoV-2 infection rate was 103% (inactive).

With `CC(C)[C@H](CO)Nc1nc(Nc2cc(N)cc(Cl)c2)c2ncn(C(C)C)c2n1` [aminopurvalanol-a] (0.833333 µM), the morphology score in experiment [1] is -0.224. Also, the SARS-CoV-2 infection rate in experiment [2] was 108% (inactive).

Take `O=C(Oc1ccccc1)c1ccccc1O` [phenyl-salicylate] (10 µM): the morphology score in experiment [1] was -0.0306. Also, the SARS-CoV-2 infection rate in experiment [2] was 103% (inactive).

Turning to `Cn1cc(C2=C(c3cn(CCCSC(=N)N)c4ccccc34)C(=O)NC2=O)c2ccccc21` [bisindolylmaleimide-IX] (0.833333 µM), in experiment [1], the morphology score came out at 0.0892. Further, the SARS-CoV-2 infection rate in experiment [2] is 91% (inactive).

Take `C[C@@H]1CCO[C@H]2Cn3cc(C(=O)NCc4ccc(F)cc4F)c(=O)c(O)c3C(=O)N12` [dolutegravir] (10 µM): the morphology score in experiment [1] was found to be 0.0816. Moreover, the SARS-CoV-2 infection rate in experiment [2] was 112% (inactive).

On to `C[C@H](Nc1cc2c(-c3ccc4c(c3)OCO4)noc2cn1)c1ccccc1` (10 µM), for which the morphology score in experiment [1] was found to be 0.191. Moreover, the SARS-CoV-2 infection rate in experiment [2] was 84.5% (inactive).
